{"source": "PubChem BioAssay (NCATS)", "key": {"[1]": {"molecular_target": "Cytochrome P450 1A2 (Homo sapiens) (UniProt P05177)", "sequence (P05177 whole entry, looked up)": "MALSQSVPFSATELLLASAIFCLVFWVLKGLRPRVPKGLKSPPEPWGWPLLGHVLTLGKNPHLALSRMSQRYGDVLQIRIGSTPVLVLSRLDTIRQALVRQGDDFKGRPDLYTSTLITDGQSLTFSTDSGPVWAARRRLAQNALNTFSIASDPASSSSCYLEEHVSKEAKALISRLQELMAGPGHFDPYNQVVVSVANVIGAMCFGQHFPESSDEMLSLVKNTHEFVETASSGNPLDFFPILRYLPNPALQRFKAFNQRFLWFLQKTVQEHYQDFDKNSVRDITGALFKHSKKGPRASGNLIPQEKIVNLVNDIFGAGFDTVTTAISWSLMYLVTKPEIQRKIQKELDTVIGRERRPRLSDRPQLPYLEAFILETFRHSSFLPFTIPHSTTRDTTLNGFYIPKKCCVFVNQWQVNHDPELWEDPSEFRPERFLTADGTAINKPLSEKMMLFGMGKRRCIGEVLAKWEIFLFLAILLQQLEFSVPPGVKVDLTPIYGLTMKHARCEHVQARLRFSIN", "experiment": "p450-cyp1a2 (AID 410; calls by dose curve; note: potency is the fitted concentration of half-maximal effect)", "how_it_was_run": "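Read-out is luminescence from luciferin produced by CYP1A2 demethylation of Luciferin-ME (100uM, at Km). Detection reagent stopped the 60 min NADPH-dependent reaction; signals were normalized to 57 uM furafylline.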"}, "[2]": {"experiment": "Stat Signaling Pathway (AID 446; active = well fitted curve in either direction with a large enough effect, not every such curve was filed as active;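 note: ME-180 cervical cancer cells given 40 pM IL-6 alongside compound; % is set by controls: 0 for no effect and ±100 for the full control effect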)", "conditions": "ME-180 SIE beta-lactamase reporter, IL-6 stimulated, 5 h; at 17.2 µM (top of the series) unless noted", "how_it_was_run": "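Overnight-plated ME-180 cells bearing a STAT Inducible Element beta-lactamase reporter; 5 h co-exposure to compound and 40 pM IL-6; values normalized to 300 pM IL-6 and 125 nM JAK inhibitor controls.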"}, "[3]": {"molecular_target": "Glucocorticoid receptor (Homo sapiens) (UniProt P04150)", "sequence (P04150 whole entry, looked up, the tested form may be a part)": "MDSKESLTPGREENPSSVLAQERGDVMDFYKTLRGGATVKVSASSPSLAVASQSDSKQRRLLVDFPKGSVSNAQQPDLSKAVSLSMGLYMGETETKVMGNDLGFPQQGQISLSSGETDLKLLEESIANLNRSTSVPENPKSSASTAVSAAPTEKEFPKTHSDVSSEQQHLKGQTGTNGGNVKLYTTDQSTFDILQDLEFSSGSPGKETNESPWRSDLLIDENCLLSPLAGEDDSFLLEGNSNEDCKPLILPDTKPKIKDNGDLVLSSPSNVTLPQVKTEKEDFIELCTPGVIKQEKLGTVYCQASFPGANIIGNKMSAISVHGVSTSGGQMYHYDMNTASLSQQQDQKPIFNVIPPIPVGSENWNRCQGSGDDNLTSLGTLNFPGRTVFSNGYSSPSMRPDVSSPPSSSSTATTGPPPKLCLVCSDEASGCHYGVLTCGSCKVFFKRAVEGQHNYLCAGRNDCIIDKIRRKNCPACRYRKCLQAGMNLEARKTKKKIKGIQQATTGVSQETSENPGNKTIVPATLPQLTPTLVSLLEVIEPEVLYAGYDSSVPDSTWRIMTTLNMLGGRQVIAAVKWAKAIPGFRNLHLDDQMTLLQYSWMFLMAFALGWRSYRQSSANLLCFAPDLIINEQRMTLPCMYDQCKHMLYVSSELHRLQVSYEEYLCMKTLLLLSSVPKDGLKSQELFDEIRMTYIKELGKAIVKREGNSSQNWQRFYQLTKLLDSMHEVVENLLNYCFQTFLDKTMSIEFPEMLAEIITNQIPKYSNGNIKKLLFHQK", "experiment": "GR-GFP Redistribution (AID 450;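 active = compounds whose dose series gives a full or clear partial fitted curve of increased nuclear translocation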; note: potency is the fitted concentration of half-maximal effect)"}, "[4]": {"molecular_target": "Glucocorticoid receptor (Homo sapiens) (UniProt P04150)", "experiment": "GR-EFC Redistribution (AID 451; calls by dose curve; note: potency is the fitted concentration of half-maximal effect)", "conditions": "CHO-K1 GR-EFC translocation, beta-gal luminescence, 2 h", "how_it_was_run": "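Translocation of GR-ED fusion to nuclear EA restores b-gal, read by luminescence after 1 h room-temperature detection. Engineered CHO-K1 biosensor cells, 1,000/well, exposed 2 h at 37 C to titrations up to 46 uM final.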"}, "[5]": {"molecular_target": "Guanine nucleotide-binding protein G(i) subunit alpha-1 (Homo sapiens) (UniProt P63096)", "sequence (P63096 whole entry, looked up)": "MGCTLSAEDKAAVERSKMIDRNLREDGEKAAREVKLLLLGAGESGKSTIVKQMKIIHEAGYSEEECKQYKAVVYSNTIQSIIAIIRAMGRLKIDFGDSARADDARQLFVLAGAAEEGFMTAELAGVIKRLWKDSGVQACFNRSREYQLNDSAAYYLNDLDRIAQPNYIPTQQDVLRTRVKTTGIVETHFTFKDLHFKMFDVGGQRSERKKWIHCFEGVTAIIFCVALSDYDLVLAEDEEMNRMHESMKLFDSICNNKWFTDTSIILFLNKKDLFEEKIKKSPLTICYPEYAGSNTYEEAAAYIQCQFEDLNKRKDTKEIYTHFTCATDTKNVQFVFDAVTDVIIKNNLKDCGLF", "experiment": "qHTS Assay for Inhibitors of RGS12 GoLoco Motif Activity (Green Fluorophore) (AID 879);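 note: 0% = labeled peptide with Gαi1 and full inhibition = labeled peptide alone without protein; negative values mean loss of peptide binding seen as reduced polarization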", "how_it_was_run": "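A drop in FITC polarization marked displacement of the FITC-tagged RGS12 GoLoco peptide (10 nM) from Gαi1 (50 nM). Compounds were incubated 10 min at room temperature in Tris pH 7.5 buffer containing 150 mM NaCl, 0.1 mM GDP and 0.05% NP40; unlabeled peptide titration served as control.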"}, "[6]": {"molecular_target": "Cytochrome P450 3A4 (Homo sapiens) (UniProt P08684)", "experiment": "qHTS Assay for Activators of Cytochrome P450 3A4 (AID 885); note: nearly all actives have a fitted effect of over 65% in size", "how_it_was_run": "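Using 20nM recombinant human CYP3A4 in potassium phosphate (200mM), substrate Luciferin-PPXE at 25uM, luminescent luciferin detection followed a 60-min RT NADPH reaction; data scaled to 57 uM ketoconazole.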"}, "[7]": {"molecular_target": "Cytochrome P450 2D6 (Homo sapiens) (UniProt P10635)", "sequence (P10635 whole entry, looked up)": "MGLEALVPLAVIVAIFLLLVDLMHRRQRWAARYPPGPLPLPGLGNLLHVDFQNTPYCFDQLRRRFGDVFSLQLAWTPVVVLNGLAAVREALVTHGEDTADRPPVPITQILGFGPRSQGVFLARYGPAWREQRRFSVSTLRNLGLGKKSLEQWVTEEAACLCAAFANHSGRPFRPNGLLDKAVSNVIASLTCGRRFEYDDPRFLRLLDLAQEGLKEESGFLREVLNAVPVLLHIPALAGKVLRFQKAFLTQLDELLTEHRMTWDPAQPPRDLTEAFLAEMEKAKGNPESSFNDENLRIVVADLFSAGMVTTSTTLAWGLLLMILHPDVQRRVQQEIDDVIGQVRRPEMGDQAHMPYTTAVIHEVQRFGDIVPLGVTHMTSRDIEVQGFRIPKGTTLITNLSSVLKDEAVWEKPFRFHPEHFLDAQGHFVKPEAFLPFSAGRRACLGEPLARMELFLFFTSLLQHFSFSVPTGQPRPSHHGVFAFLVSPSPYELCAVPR", "experiment": "qHTS Assay for Inhibitors and Substrates of Cytochrome P450 2D6 (AID 891); note: potency is the fitted concentration of half-maximal effect; nearly all actives have a fitted effect of over 60% in size", "how_it_was_run": "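Luminescent read-out of luciferin formed by 5 nM human CYP2D6 demethylating 30 uM Luciferin-ME EGE (Km level) over 60 min at room temperature after NADPH regeneration addition. Data normalized to full inhibition by 1.43 uM quinidine.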"}, "[8]": {"molecular_target": "Muscarinic acetylcholine receptor M1 (Rattus norvegicus) (UniProt P08482)", "sequence (P08482 whole entry, looked up)": "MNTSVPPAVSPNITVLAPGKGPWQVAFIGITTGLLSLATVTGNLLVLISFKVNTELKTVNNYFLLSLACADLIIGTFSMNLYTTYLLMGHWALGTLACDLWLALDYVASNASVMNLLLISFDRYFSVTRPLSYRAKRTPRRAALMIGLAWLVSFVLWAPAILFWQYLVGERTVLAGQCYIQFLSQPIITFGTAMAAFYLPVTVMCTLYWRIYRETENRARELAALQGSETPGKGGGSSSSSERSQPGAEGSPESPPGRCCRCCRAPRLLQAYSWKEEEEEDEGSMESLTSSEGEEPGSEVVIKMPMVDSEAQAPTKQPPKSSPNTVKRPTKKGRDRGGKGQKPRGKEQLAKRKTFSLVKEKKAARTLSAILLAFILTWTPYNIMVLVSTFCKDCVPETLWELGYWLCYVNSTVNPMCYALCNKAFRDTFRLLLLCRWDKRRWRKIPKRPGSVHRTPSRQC", "experiment": "qHTS Assay for Antagonists of Acetylcholine Muscarinic M1 Receptor: Kinetic Measurement of Intracellular Calcium Response (AID 943); note: potency is the fitted concentration of half-maximal effect; nearly all actives have a fitted effect of over 75% in size", "how_it_was_run": "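Quantitative HTS in CHO-M1 (rat receptor) cells: 10 min compound exposure ahead of 100 nM carbachol, Fluo-4 fluorescence followed 4 min, value expressed as peak-to-basal ratio.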"}, "[9]": {"molecular_target": "Muscarinic acetylcholine receptor M1 (Rattus norvegicus) (UniProt P08482)", "experiment": "qHTS Assay for Antagonists of Acetylcholine Muscarinic M1 Receptor: Measurement of IP-One Response (AID 944); note: potency is the fitted concentration of half-maximal effect; nearly all actives have a fitted effect of over 75% in size", "how_it_was_run": "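Antagonism was measured as loss of carbachol-driven (EC80) IP1 accumulation in CHO cells carrying rat M1, using a homogeneous IP-One TR-FRET kit read at 620 and 665 nm.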"}, "[10]": {"molecular_target": "Pyruvate kinase (Leishmania mexicana) (UniProt Q27686)", "sequence (Q27686 2-499 E452W)": "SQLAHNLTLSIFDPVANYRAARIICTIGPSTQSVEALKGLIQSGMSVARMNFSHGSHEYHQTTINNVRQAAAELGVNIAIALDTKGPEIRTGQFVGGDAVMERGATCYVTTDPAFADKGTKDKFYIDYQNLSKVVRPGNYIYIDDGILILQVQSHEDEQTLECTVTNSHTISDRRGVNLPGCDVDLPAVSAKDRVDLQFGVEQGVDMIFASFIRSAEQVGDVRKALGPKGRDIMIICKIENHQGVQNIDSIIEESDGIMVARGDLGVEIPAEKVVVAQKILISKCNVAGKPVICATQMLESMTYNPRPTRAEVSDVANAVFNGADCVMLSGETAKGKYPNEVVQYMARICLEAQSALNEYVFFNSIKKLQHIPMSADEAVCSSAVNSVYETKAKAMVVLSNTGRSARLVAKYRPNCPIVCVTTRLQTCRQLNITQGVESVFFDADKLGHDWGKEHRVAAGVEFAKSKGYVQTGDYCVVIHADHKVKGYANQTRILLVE", "experiment": "qHTS Validation Assay for Inhibitors of Leishmania Mexicana Pyruvate Kinase (AID 945);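 note: 0% = DMSO only neutral control wells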", "how_it_was_run": "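The enzyme is a highly purified E451W mutant of LmPYK used at 0.2 nM. It converts 0.5 mM PEP and 0.1 mM ADP over 1 h at room temperature; product ATP is quantified by luciferase luminescence relative to DMSO controls.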"}, "[11]": {"molecular_target": "Pyruvate kinase PKM (Homo sapiens) (UniProt P14618)", "sequence (P14618 whole entry, looked up)": "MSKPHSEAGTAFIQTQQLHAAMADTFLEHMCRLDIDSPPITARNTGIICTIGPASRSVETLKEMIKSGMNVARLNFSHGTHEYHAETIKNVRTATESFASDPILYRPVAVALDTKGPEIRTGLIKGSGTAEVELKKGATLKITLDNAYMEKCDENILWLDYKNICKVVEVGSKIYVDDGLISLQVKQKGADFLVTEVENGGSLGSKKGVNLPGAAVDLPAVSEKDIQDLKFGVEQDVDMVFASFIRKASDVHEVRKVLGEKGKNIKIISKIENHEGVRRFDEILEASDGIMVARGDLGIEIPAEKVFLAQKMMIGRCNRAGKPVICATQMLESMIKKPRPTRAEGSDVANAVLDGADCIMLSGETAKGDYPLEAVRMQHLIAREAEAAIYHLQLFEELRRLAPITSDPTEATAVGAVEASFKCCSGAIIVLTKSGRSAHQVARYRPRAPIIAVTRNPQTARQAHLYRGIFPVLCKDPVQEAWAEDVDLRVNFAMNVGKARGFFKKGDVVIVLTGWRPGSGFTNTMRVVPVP", "experiment": "qHTS Assay for Activators of Human Muscle Pyruvate Kinase (AID 954; active = well fitted curve in the direction sought with a large enough effect, not every such curve was filed as active;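 note: 0% = uninhibited enzyme and -100% = no enzyme or full thiadiazolimine inhibition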)", "how_it_was_run": "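Screening used highly purified human pyruvate kinase M2 under submaximal activity, with PEP at its Km and ADP below Km. After an hour at room temperature, ATP was read by luciferase luminescence.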"}, "[12]": {"molecular_target": "Alpha-galactosidase A (Homo sapiens) (UniProt P06280)", "sequence (P06280 whole entry, looked up)": "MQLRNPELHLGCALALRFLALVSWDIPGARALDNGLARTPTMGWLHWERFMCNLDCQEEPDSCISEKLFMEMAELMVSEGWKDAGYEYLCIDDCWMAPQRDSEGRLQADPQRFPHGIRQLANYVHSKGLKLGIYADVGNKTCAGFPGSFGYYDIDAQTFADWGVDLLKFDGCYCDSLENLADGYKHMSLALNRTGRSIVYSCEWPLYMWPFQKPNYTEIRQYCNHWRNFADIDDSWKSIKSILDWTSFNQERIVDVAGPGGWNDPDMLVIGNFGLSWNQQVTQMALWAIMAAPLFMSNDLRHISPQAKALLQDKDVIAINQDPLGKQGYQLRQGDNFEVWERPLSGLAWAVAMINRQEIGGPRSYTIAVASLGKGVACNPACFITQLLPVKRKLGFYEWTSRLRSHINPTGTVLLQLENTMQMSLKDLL", "experiment": "Counterscreen for Glucocerebrosidase Inhibitors: qHTS Assay for Human alpha-Galactosidase at pH 4.5 (AID 992); note: 0% is about no effect", "how_it_was_run": "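Each compound is preincubated briefly with 2 nM enzyme before substrate addition (80 uM); plates then sit 20 min at ambient temperature, are quenched with 1M NaOH/1M glycine, and read fluorometrically.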"}, "[13]": {"molecular_target": "alpha-glucosidase (Oryza sativa, rice) (UniProt Q653V4)", "experiment": "Counterscreen for Glucocerebrosidase Inhibitors: qHTS Assay for Rice alpha-Glucosidase at pH 5.0 (AID 997);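 note: 0% = full activity with enzyme and -100% = basal without enzyme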", "how_it_was_run": "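Endpoint fluorogenic assay at pH 5.0: compounds (0.7 nM to 77 uM) titrated against 4 nM rice enzyme and 400 uM 4-MU-alpha-glucoside for 20 min at room temperature; NaOH/glycine stop, read ex 365/em 440 nm, Hill-fitted AC50.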"}, "[14]": {"experiment": "NFAT Signaling Pathway (AID 444; active = well fitted curve in either direction with a large enough effect, not every such curve was filed as active;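 note: carbachol stimulus at about its EC50 of 1 µM final; % is set by controls: 0 for no effect and ±100 for the full control effect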)", "conditions": "Jurkat NFAT-bla M1, carbachol, beta-lactamase ratio, 5 h; at 17.2 µM (top of the series) unless noted", "how_it_was_run": "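Read-out: CCF4 FRET ratio (460 nm/530 nm) after 1 h RT dye loading, used for %activity and AC50 from titration series. Cells: Jurkat NFAT-β-lactamase/M1 line, treated with compound plus 1 uM carbachol for 5 h, 37 °C.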"}, "[15]": {"molecular_target": "Mitogen-activated protein kinase 10 (Mus musculus) (UniProt Q61831)", "experiment": "JNK3 AlphaScreen Assay (AID 530; active = well fitted curve in either direction with a large enough effect, not every such curve was filed as active; note: % is set by controls: 0 for no effect and ±100 for the full control effect)", "how_it_was_run": "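Kinase buffer: 20 mM Tris-HCl pH 7.6, 10 mM MgCl2, 1 mM DTT, 0.1 mM Na3VO4, 0.01% Tween-20; ATP 10 uM. Substrate biotin-GST-cJun(1-79), enzyme from activated HepG2 lysates. Detection by Ser73 phospho-antibody AlphaScreen.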"}, "[16]": {"molecular_target": "3',5'-cyclic-AMP phosphodiesterase 4B (Homo sapiens) (UniProt Q07343)", "experiment": "qHTS Assay for Inhibitors of PDE-IV (AID 607; active = well fitted activation curve with a large enough effect in the main read-out, with a control signal flat, not every such curve was filed as active; note: % of control where 0% means no effect)", "how_it_was_run": "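Live HEK293 cells with a modified cyclic nucleotide-gated (CNG) channel report intracellular cAMP via membrane-potential dye fluorescence (ex 535/em 590 nm). Endogenous PDE-IV was targeted. Compounds were tested at up to 22.9 uM final; RO 20-1724 100 uM served as control.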"}, "[17]": {"molecular_target": "Ubiquitin carboxyl-terminal hydrolase 1 (Homo sapiens) (UniProt O94782)", "sequence (O94782 whole entry, looked up)": "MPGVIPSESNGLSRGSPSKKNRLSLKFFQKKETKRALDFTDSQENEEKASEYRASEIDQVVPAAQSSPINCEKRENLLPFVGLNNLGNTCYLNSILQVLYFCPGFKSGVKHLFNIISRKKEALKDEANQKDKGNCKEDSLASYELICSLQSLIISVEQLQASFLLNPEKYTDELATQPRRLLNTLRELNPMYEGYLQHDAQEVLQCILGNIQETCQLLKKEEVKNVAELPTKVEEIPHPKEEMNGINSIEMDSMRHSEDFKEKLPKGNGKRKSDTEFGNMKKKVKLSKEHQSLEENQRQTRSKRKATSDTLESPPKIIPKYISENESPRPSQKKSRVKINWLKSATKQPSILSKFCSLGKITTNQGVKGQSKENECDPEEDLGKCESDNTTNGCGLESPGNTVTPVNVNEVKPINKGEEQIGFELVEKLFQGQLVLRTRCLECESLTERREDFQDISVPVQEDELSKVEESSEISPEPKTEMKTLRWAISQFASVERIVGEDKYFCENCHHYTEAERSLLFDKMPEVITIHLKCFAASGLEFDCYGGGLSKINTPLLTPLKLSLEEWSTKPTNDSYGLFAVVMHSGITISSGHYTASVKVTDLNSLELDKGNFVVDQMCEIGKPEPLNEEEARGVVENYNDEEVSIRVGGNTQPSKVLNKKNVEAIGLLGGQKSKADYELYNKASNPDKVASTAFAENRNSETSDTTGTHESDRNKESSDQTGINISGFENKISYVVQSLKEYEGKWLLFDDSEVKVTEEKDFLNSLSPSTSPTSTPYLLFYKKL", "experiment": "Inhibitors of USP1/UAF1: Pilot qHTS (AID 504865);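 note: rhodamine fluorescence freed from ubiquitin-rhodamine substrate followed over time; top concentration of the series differs between compounds; % is set by controls: 0 for no effect and ±100 for the full control effect; nearly all actives have a fitted effect of over 35% in size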", "how_it_was_run": "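Enzyme-free wells gave the negative control, while test wells held 1nM USP1/UAF1 preincubated with compound for 15 min at room temperature. Ub-Rho at 150nM final started the reaction, and fluorescence at 480/540 nm was recorded kinetically.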"}, "[18]": {"experiment": "AP1 Signaling Pathway (AID 357; active = well fitted curve in either direction with a large enough effect, not every such curve was filed as active; note: % is set by controls: 0 for no effect and ±100 for the full control effect)", "conditions": "ME-180 AP-1-bla reporter, EGF-induced, beta-lactamase ratio, 5 h; at 17.2 µM (top of the series) unless noted", "how_it_was_run": "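ME-180 cells with beta-lactamase reporter under AP-1 response element, stimulated with EC50 EGF; compounds tested in titration series, 5 h at 37 °C. CCF4 substrate added 2.5 h at room temperature; 460/530 nm emission ratio gave %activity and AC50.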"}, "[19]": {"experiment": "qHTS Assay for Identification of Small Molecule Agonists for Hypoxia Response Element Signaling Pathway (AID 914; active = well fitted activation curve with a large enough effect in the signal ratio, with a control signal flat, not every such curve was filed as active; the % refers to the signal ratio; note: potency is the fitted concentration of half-maximal effect)", "conditions": "ME-180 HRE-bla reporter, beta-lactamase ratio, CoCl2, 17 h; activation: stronger effect = higher value", "how_it_was_run": "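Cells were plated overnight, pin-dosed with compound in a titration series, co-stimulated with EC50 CoCl2 and incubated 17 hours at 37 degrees Celsius. CCF4 substrate was then loaded, and AC50 values came from the 460nm/530nm ratio.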"}}, "note": "A number with no mark means an inactive call. Records with an inconclusive call do not appear. Active and inactive are the calls of the source. Unless noted, calls come from the whole dose curve; as a rule, active = well fitted curve in the direction sought with a large enough effect; inconclusive = small, poorly fitted or top-dose-only effect, or another doubt; inactive = no such curve, though single readings can be large; an effect the other way counts as inactive or inconclusive.", "data": [{"smiles": "CN1CCN([C@@H]2Cc3ccccc3Sc3ccc(Cl)cc32)CC1", "values": [{"measurement": "Potency", "setting": "[1]", "result": "12.6 µM (active)"}, {"measurement": "activity, negative = inhibition", "setting": "[2]", "result": "2.01% [at 38 µM]"}, {"measurement": "Potency", "setting": "[3]", "result": "> 46", "unit": "µM"}, {"measurement": "Potency", "setting": "[4]", "result": "> 46", "unit": "µM"}, {"measurement": "outcome", "setting": "[5]", "result": "inactive"}, {"measurement": "Potency", "setting": "[6]", "result": "inactive"}, {"measurement": "Potency", "setting": "[7]", "result": "0.398 µM (active)"}, {"measurement": "Potency", "setting": "[8]", "result": "1.78 µM (active)"}, {"measurement": "Potency", "setting": "[9]", "result": "10 µM (active)"}, {"measurement": "Potency", "setting": "[10]", "result": "inactive"}, {"measurement": "outcome", "setting": "[11]", "result": "inactive"}, {"measurement": "outcome", "setting": "[12]", "result": "inactive"}, {"measurement": "outcome", "setting": "[13]", "result": "inactive"}]}, {"smiles": "COc1cc(/C=C\\C(=O)N2CCC=CC2=O)cc(OC)c1OC", "values": [{"measurement": "Potency", "setting": "[1]", "result": "0.2 µM (active)"}, {"measurement": "activity change, negative = inhibition", "setting": "[14]", "result": "-142% (active)"}, {"measurement": "activity, negative = inhibition", "setting": "[2]", "result": "-101% (active)"}, {"measurement": "Potency", "setting": "[3]", "result": "> 20.6", "unit": "µM"}, {"measurement": "Potency", "setting": "[4]", "result": "> 20.6", "unit": "µM"}, {"measurement": "Potency", "setting": "[15]", "result": "inactive"}, {"measurement": "Potency", "setting": "[16]", "result": "inactive"}, {"measurement": "Potency", "setting": "[17]", "result": "inactive"}]}, {"smiles": "CC(C)N1CC=C2C(C#N)=C(N)C(C#N)(C#N)C(c3ccccc3)C2C1", "note": "(stereo unspecified)", "values": [{"measurement": "activity change, negative = inhibition", "setting": "[18]", "result": 26.3, "unit": "%"}, {"measurement": "Potency", "setting": "[3]", "result": "> 20.6", "unit": "µM"}]}, {"smiles": "CN(C)c1ccc(-c2nn3c(-c4ccc(Cl)cc4)nnc3s2)cc1", "values": [{"measurement": "activity change, negative = inhibition", "setting": "[18]", "result": 21.4, "unit": "%"}, {"measurement": "Potency", "setting": "[3]", "result": "> 20.6", "unit": "µM"}, {"measurement": "Potency", "setting": "[19]", "result": "10 µM (active)"}]}]}
